From PubChem BioAssay AID606 (Columbia University Molecular Screening Center, 2007)
Among all 52,000 compounds or so, fewer than 10 were called active.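 Rule for the calls: active = IC50 under 40 µM in the dose-response test; inactive = IC50 of 40 µM or more, or never dose-tested.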 These entries were drawn from the full list.

The compounds below were run against Tyrosine-protein phosphatase non-receptor type 22 (Homo sapiens) (UniProt Q9Y2R2) (assay: LYP phosphatase inhibitors, primary screen, biochemical, DiFMUP fluorescence, recombinant catalytic domain, 10 µM (AID 606)). Conditions: at 10 µM, stronger effect = higher value.
Chain of Tyrosine-protein phosphatase non-receptor type 22 (Homo sapiens) (Q9Y2R2 whole entry, looked up, the tested form may be a part): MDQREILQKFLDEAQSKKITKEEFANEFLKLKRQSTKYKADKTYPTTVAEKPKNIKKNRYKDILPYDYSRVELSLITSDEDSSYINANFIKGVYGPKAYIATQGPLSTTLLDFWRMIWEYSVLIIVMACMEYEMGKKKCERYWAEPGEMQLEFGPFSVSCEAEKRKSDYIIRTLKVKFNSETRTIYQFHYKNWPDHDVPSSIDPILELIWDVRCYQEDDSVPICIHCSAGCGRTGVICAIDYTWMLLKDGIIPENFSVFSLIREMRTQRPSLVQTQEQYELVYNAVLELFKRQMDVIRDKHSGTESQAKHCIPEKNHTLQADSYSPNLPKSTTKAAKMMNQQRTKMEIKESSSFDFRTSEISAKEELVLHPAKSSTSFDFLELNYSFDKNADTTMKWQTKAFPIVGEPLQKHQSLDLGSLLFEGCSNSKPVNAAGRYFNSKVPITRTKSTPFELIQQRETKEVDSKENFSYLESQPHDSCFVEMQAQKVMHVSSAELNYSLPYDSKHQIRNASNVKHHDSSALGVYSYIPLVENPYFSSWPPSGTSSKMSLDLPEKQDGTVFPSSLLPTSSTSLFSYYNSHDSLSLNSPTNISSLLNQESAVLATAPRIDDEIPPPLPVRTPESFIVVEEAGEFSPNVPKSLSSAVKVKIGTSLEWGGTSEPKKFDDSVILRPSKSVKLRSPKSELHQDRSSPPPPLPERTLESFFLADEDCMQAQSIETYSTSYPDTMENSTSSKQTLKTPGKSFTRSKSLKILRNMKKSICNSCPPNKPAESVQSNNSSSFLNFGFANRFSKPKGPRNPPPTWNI

inhibition, inactive:
O=C(NCc1ccccc1)c1ccc(COCC(F)(F)F)o1 11.7%
CCN1C(=Nc2ccc(Cl)cc2)SC/C1=C\C(=O)OC 6.44%
COc1ccc(C2CC(c3cccc(C)c3)n3ncnc3N2)cc1 (centres undefined) 16.6%
CC1CCC(NC(=O)CN2C(=O)C3CCCN3c3ncc(Cl)cc32)CC1 (centres undefined) -36.6%
Cc1cc(N2CCN(C(c3ccccc3)c3ccc(Cl)cc3)CC2)n2ncnc2n1 (centres undefined) 3.46%
O=C(Nc1ccccn1)C1CCN(S(=O)(=O)c2cccs2)CC1 4.65%
COc1ccc(CCNC(=O)CC2Oc3ccc(Cl)cc3NC2=O)cc1OC (centres undefined) -7.5%
CC(=O)Nc1ccc(C(=O)OCCC(C)C)cc1 -3.58%
Cc1nc2ccc(S(=O)(=O)NCC(=O)N(C)Cc3ccco3)cc2s1 4.87%
CNC(=O)c1ccccc1NC(=O)c1cccc(S(=O)(=O)N2CCC(C)CC2)c1 -7.79%
CCc1ccc2c(COn3nnc4ccc(S(=O)(=O)N(C)C)cc43)cc(=O)oc2c1 -1.03%
CCCSCCCNC(=O)CC1Oc2ccccc2NC1=O (centres undefined) 2.3%
Cc1cccc(Nc2ncnc3nc[nH]c23)c1 -1.47%
CCOCCCNCc1ccc(OC)c(OC)c1 6.63%
CCOC(=O)C1CCN(C(=O)CN(c2cccc(OC)c2)S(=O)(=O)c2ccccc2)CC1 -2.95%
COc1ccccc1OCCC(=O)OCCN1C(=O)c2ccccc2C1=O -6.96%
O=C(Cn1cnc2ccccc2c1=O)N1CCN(Cc2ccccc2)CC1 15.4%
CC(C)(C)c1ccc(S(=O)(=O)N2CCCCC2C(=O)NCc2ccccn2)cc1 (centres undefined) 11%
CCOc1ccc(NC(=O)CSc2nnc(-c3ccccn3)n2N)cc1 6.01%
Cc1c(NC(=O)C2CCCN(S(=O)(=O)c3cnc[nH]3)C2)c(=O)n(-c2ccccc2)n1C (centres undefined) 8.93%
COc1ccc2c(C)cc(SCC(=O)N3CCOCC3)nc2c1 8.83%
Cc1cc(=O)[nH]c(SCC(=O)c2ccc(C(C)C)cc2)n1 10.2%
COC(=O)C1=C(C)n2nnnc2NC1c1cc2ccccc2o1 (centres undefined) 12.9%
COc1cccc(NC(=O)CN(c2cccc(F)c2)S(C)(=O)=O)c1 -7.34%
Cc1cc(C)c(S(=O)(=O)N(C)Cc2cnn(C)c2)c(C)c1 7.74%
Cc1ccc(-c2cc(C(=O)NCc3ccccn3)no2)cc1 6.16%
CC1(C)Cc2ccccc2-c2nnc(-c3ccc(O)cc3)n21 5.6%
COc1ccc(C(=O)N2CCN(c3ccc(C)cc3)CC2)cc1OC -3.18%
CCNC(=O)CC1C(=O)N(c2ccccc2)C(=O)N1CCC(C)C (centres undefined) 5.24%
COc1ccccc1-n1c(CNC(=O)c2ccco2)nnc1SCC(=O)Nc1nccs1 3.45%
CCOC(=O)Cn1c(=N)n(Cc2ccccc2)c2ccccc21 -0.97%
Cn1c(CN2CCOCC2)nc2cc(NC(=O)c3ccccc3Cl)ccc21 10.7%
Cc1cc(C)n2nc(C(=O)Nc3ccccc3N3CCOCC3)nc2n1 15.1%
CCCn1c(N)c(C(=O)CN2CCN(S(=O)(=O)c3cccs3)CC2)c(=O)[nH]c1=O -0.47%
CCCN(c1ccc(OCC)cc1)c1ncnc2nc[nH]c12 16.1%
CC1(C)Cc2c(sc(NC(=O)c3ccco3)c2C#N)CO1 4.29%
CC(=O)c1ccc(OCCCC(=O)n2nnc3ccccc32)cc1 14.1%
Cc1cc(C(F)(F)F)nc(SCC(=O)Nc2ccccc2)n1 0.2%
C=CCSc1nc(C)c(CC(=O)OCCCC)c(=O)[nH]1 2.59%
CCOC(=O)c1oc2c(CN3CCCCC3C)c(O)ccc2c(=O)c1-c1ccc(OC)c(OC)c1 (centres undefined) 15.8%
CC(=O)NC(c1ccccc1)c1nc2ccccc2[nH]1 (centres undefined) -1.04%
CCCn1c(NCc2ccco2)nc2ccccc21 11.7%
COc1ccc(CCNc2cc(=O)[nH]c(N)n2)cc1 16.4%
COC(=O)c1ccc(CSc2nc3scc(-c4cccs4)c3c(=O)[nH]2)o1 3.74%
COc1ccc(NC2CCN(C3CC(=O)N(c4ccc(F)c(Cl)c4)C3=O)CC2)cc1 (centres undefined) 4.79%
COc1ccc(CC(=O)N2CCN=C2SC)cc1 7.94%
O=S(=O)(Nc1ccc2c(c1)oc1ccccc12)N1CCCC1 -2.32%
Cc1ccc(S(=O)(=O)/N=C(/Nc2nc(C)cc(C)n2)N2CCOCC2)cc1 2.14%
Cc1nnc(NCc2ccco2)c2ccccc12 5.7%
